Results from PubChem BioAssay (NCATS).
Values joined by “and” are separate entries in the source; they are usually repeats but may differ in a detail not shown here. Equal values may be shown once. Results filed as inconclusive are left out. Active and inactive are the calls of the source. Unless noted, calls follow the shape of the dose curve; as a rule, active = well fitted curve in the direction sought with a large enough effect; inconclusive = small, poorly fitted or top-dose-only effect, or another doubt; inactive = no such curve, though single readings can be large; an effect the other way counts as inactive or inconclusive.

How the values were obtained:
[1] = Cell Viability - LYMP1-002 - Assay at 24 hr (AID 993); settings: LYMP1-002 lymphoblastoid cells viability; series mostly up to 92.2 µM; also: potency is read from the fitted curve at half-maximal effect
Method in brief: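 Human lymphoblastoid LYMP1-002 cells, 2500/well in complete medium, were treated with compounds for 24 h at 37 C; intracellular ATP was read by CellTiter-Glo luminescence. AC50 values came from Hill-equation fits of qHTS concentration-response data.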

[2] = Cell Viability - LYMP1-002 - Assay at 40 hr (AID 994); settings: LYMP1-002 lymphoblastoid cell viability; series mostly up to 92.2 µM; also: nearly all actives have a fitted effect of over 60% in size; also: potency is read from the fitted curve at half-maximal effect
Method in brief: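 Human lymphoblastoid cells, 2500/well in complete medium, were preincubated 5 hr at 37 C, then exposed to compounds for 40 hr at 37 C. Intracellular ATP was read by CellTiter-Glo luminescence after 30 min at room temperature; AC50 from Hill-equation fits.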

[3] = qHTS Assay for Lipid Storage Modulators (AID 1519; calls by dose curve; as to activity change, negative = inhibition: % is scaled to controls: 0 for no effect and ±100 for the full control effect); settings: Drosophila S3 cells, BODIPY lipid droplet/cell ratio, laser cytometry, cells loaded with oleic acid
Method in brief: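 Cells seeded at 5,000 per well were treated with compounds over a concentration series and loaded with oleic acid (400 uM, as added). Lipid droplet fluorescence (488 nm excitation, 500-530 nm channel) was read by laser-scanning cytometry and normalized to 20 uM Triacsin C.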

[4] = qHTS Assay for Identification of Small Molecule Inducers of Hypoxia Response (AID 2120; active = well fitted curve in the direction sought with a large enough effect in the signal ratio, with a control signal flat, not every such curve was filed as active; the % refers to the signal ratio; also: 0% is about no effect); settings: hypoxia response reporter cells, beta-lactamase ratio readout; series mostly up to 104 µM
Method in brief: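 HRE-beta-lactamase reporter in CellSensor HRE-bla ME-180 cells, 2500 cells/well in Opti-MEM with 0.5% dialyzed FBS; compounds tested as titration series, 17 h at 37 degrees C. CCF4 substrate 2.5 h at room temperature; AC50 from 460/530 nm ratio.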

[5] = target: Alpha-galactosidase A (Homo sapiens) (UniProt P06280); assay: Counterscreen for Glucocerebrosidase Inhibitors: qHTS Assay for Human alpha-Galactosidase at pH 4.5 (AID 992); settings: purified enzyme, fluorogenic substrate; series mostly up to 76.9 µM; also: 0% is about no effect
Sequence of Alpha-galactosidase A (Homo sapiens) (P06280 whole entry, looked up): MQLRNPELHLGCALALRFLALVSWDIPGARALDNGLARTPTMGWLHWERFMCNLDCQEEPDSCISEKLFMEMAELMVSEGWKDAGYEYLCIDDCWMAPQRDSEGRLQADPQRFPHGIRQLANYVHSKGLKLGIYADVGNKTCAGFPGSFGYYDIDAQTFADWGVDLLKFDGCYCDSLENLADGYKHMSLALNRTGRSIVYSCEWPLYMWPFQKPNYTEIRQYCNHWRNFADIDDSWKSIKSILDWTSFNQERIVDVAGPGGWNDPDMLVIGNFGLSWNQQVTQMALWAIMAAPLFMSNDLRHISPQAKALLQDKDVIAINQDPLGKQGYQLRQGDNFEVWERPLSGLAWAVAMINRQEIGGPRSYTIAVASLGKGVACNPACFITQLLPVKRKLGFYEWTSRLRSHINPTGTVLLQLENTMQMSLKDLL
Method in brief: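 Concentration-response curves (0.7 nM to 77 uM final) were modeled with the Hill equation to give AC50. Reactions: 2 nM enzyme, 80 uM fluorogenic alpha-galactoside, pH 4.5 citric acid buffer, 20 min, room temperature.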

[6] = target: alpha-glucosidase (Oryza sativa, rice) (UniProt Q653V4); assay: Counterscreen for Glucocerebrosidase Inhibitors: qHTS Assay for Rice alpha-Glucosidase at pH 5.0 (AID 997); settings: rice alpha-glucosidase enzyme activity; series mostly up to 76.9 µM;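 also: 0% = full activity with enzyme and -100% = basal without enzyme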
Method in brief: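 Rice alpha-glucosidase (4 nM final) with 400 uM 4-methylumbelliferyl-alpha-D-glucopyranoside in citrate buffer pH 5.0, 20 min at room temperature, stopped at pH 10; fluorescence 365/440 nm, compounds 0.7 nM–77 uM, AC50 from Hill fits.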

[7] = Validation of Assay for Modulators of Lamin A Splicing (AID 1459; active = well fitted curve in the direction sought with a large enough effect in the signal ratio; the % refers to the signal ratio;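 also: cells exposed to compound for two days before reading; 0% is about no effect; ratio rise marks activators and ratio drop marks inhibitors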); settings: Lamin A splicing dual RFP/GFP fluorescence reporter; series mostly up to 9.22 µM
Method in brief: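 Dual-reporter HeLa S3 line (lamin A-EGFP minigene, DsRed2) treated with compounds 48 hrs, 0.5% DMSO final. Endpoint: EGFP/DsRed2 total intensity ratio from laser-scanning microplate cytometry.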

[8] = target: DNA repair nuclease/redox regulator APEX1 (Homo sapiens) (UniProt P27695); assay: qHTS Validation Assay for Inhibitors of the Human Apurinic/apyrimidinic Endonuclease 1 (APE1) (AID 1705;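 also: TAMRA fluorescence gain over two minutes as APE1 cuts a quenched THF abasic duplex; % is scaled to controls: 0 for no effect and ±100 for the full control effect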); settings: purified APE1 endonuclease activity, fluorescence, titration; series mostly up to 57.1 µM
Sequence of DNA repair nuclease/redox regulator APEX1 (Homo sapiens) (P27695 whole entry, looked up): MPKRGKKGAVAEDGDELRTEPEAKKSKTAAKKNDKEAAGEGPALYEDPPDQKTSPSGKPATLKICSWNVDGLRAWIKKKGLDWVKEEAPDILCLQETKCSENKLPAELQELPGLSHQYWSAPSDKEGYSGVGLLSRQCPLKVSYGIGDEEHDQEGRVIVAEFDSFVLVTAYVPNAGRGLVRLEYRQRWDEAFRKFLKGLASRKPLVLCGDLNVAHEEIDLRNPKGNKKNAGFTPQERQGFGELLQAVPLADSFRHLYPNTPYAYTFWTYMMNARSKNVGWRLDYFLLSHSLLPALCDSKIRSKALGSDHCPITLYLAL
Method in brief: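 Substrate: 50 nM final fluorophore/quencher THF-abasic duplex. Enzyme preincubated with compounds 15 min, RT. Progress derived from fluorescence difference, third minus first kinetic read.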

[9] = Counterscreen for APE1 Inhibitors: Fluorescent Dye Displacement Validation Assay (AID 1707); settings: fluorescent dye displacement from DNA; series mostly up to 57.1 µM;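 also: plate controls were ThO with dsDNA and no compound for no effect and ThO without dsDNA for full effect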
Method in brief: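 Assay buffer: Tris-HCl pH7.5 with 50mM NaCl, 2 mM MgCl2, 0.01% Tween-20. Dye 250 nM, duplex 50 nM final. Readout: decrease in ThO endpoint fluorescence, 480 nm excitation, 540 nm emission.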

[10] = target: Endonuclease 4 (Escherichia coli (strain K12)) (UniProt P0A6C1); assay: Counterscreen for APE1 Inhibitors: qHTS Validation Assay for Inhibitors of Endonuclease IV (AID 1708); also: % is scaled to controls: 0 for no effect and ±100 for the full control effect; settings: E. coli endonuclease IV, DNA cleavage fluorescence; series mostly up to 57.1 µM
Method in brief: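 Enzymatic AP-site incision assay using a double-stranded THF substrate labelled with TAMRA and BHQ-2; released fluorescence signals activity. Enzyme 2 nM, substrate 50 nM, 15 min compound preincubation.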

[11] = qHTS for differential inhibitors of proliferation of Plasmodium falciparum line 7G8 (AID 1815); settings: Plasmodium falciparum 7G8 proliferation inhibition; series mostly up to 28.7 µM;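 also: parasite growth measured after three days of incubation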; also: potency is read from the fitted curve at half-maximal effect;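 as to activity change, negative = inhibition: plate controls were vehicle wells for no effect and reference inhibitor wells for full effect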
[12] = qHTS for differential inhibitors of proliferation of Plasmodium falciparum line Dd2 (AID 1882); settings: Potency: Plasmodium falciparum Dd2 proliferation inhibition; series mostly up to 28.7 µM; also: nearly all actives have a fitted effect of over 65% in size; also: potency is read from the fitted curve at half-maximal effect;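 as to activity change, negative = inhibition: compound exposure of 72 h on infected erythrocytes; plate controls were DMSO vehicle for no effect and 0.29 µM artemisinin for full effect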
Method in brief: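 SYBR Green I DNA fluorescence read-out, ex 485/em 535 nm. Signals were normalized to 0.29 uM artemisinin and DMSO wells, then corrected using vehicle-only plates flanking each stack. Parasite growth ran 72 h in erythrocytes before lysis.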

[13] = target: Ferritin light chain (Equus caballus) (UniProt P02791); assay: qHTS Validation Assay for Identification of Novel General Anesthetics (AID 2323); settings: horse apoferritin, anesthetic-site fluorescent probe displacement; series mostly up to 76.9 µM; also: % is scaled to controls: 0 for no effect and ±100 for the full control effect
Sequence of Ferritin light chain (Equus caballus) (P02791 2-175 limits assumed): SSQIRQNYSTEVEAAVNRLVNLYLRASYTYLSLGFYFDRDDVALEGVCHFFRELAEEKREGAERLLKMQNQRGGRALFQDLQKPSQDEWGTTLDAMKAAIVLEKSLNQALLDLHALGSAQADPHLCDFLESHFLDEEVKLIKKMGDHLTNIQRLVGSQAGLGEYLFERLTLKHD
Method in brief: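 Normalized fluorescence response, scaled between free 1-AMA and 1-AMA/apoferritin complex, fitted to a four-parameter Hill equation for concentration-effect values. Binding mix: 10 uM horse-spleen apoferritin, 50% saturated 1-AMA in PBS; read 380/535 nm after 10 min.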

[14] = target: ATP-dependent DNA helicase Q1 (Homo sapiens) (UniProt P46063); assay: qHTS Validation Assay for Inhibitors of RecQ-Like Dna Helicase 1 (RECQ1) (AID 2353); settings: recombinant RECQ1 helicase DNA unwinding assay; series mostly up to 25.6 µM;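 also: plate controls were DMSO vehicle for no effect and enzyme-free control for full effect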
Sequence of ATP-dependent DNA helicase Q1 (Homo sapiens) (P46063 whole entry, looked up): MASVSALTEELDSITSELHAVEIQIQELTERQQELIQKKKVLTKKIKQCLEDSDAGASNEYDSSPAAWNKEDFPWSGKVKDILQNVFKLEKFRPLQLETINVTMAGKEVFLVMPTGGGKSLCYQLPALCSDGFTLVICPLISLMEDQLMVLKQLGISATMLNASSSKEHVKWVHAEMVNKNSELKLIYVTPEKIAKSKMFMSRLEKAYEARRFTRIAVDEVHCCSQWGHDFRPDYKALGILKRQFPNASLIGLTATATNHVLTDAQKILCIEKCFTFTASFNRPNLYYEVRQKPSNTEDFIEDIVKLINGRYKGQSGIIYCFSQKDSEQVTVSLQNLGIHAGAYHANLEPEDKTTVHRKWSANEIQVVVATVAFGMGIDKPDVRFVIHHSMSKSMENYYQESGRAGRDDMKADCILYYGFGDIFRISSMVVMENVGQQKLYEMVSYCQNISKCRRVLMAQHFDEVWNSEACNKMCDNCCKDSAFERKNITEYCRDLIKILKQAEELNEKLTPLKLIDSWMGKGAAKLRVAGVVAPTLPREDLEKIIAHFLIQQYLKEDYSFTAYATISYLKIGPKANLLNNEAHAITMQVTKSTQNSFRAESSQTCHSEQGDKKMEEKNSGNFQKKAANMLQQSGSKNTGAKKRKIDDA
Method in brief: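 50 nM RECQ1T1 preincubated 15 min with compound in Tris pH 8.0 buffer with MgCl2, DTT, Tween-20 and 2.5 ug/ml poly(dI-dC); started with 200 nM TAMRA/BHQ-2 forked duplex and 2 mM ATP. Unwinding read as fluorescence (525/598 nm), two reads 2 h apart.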

[15] = qHTS for differential inhibitors of proliferation of Plasmodium falciparum line GB4 (AID 1816); settings: Potency: Plasmodium falciparum GB4 proliferation inhibition; series mostly up to 28.7 µM;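 also: parasite growth measured after 72 h incubation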; also: potency is read from the fitted curve at half-maximal effect;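 as to activity change, negative = inhibition: 0% = vehicle DMSO and -100% = reference inhibitor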
[16] = qHTS for differential inhibitors of proliferation of Plasmodium falciparum line 3D7 (AID 1876); also: potency is read from the fitted curve at half-maximal effect; settings: P. falciparum 3D7 proliferation inhibition; series mostly up to 28.7 µM
[17] = qHTS for differential inhibitors of proliferation of Plasmodium falciparum line D10 (AID 1877); settings: series mostly up to 28.7 µM;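 also: parasites grown with compound for 72 h before DNA staining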; also: potency is read from the fitted curve at half-maximal effect;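 as to activity change, negative = inhibition: plate controls were vehicle wells for no effect and reference inhibitor wells for full effect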
[18] = qHTS for differential inhibitors of proliferation of Plasmodium falciparum line W2 (AID 1883); settings: Potency: Plasmodium falciparum W2 proliferation inhibition; series mostly up to 28.7 µM;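 also: parasites grown with compound for 72 h before lysis and staining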; also: potency is read from the fitted curve at half-maximal effect;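 as to activity change, negative = inhibition: 0% = vehicle wells and -100% = control inhibitor wells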
[19] = qHTS Assay for Modulators of Human Peripheral Myelin Protein 22 (PMP22) Expression/Activity (AID 1967; active = well fitted curve in the direction sought with a large enough effect in the signal ratio; the % refers to the signal ratio;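 also: 0% = untreated cells and 100% end not stated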); settings: Cell-based PMP22 reporter, dual-color luciferase ratio, 0% = compound-free control cells, mouse Pmp22 promoter in mouse Schwann cells; series mostly up to 115 µM
Method in brief: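 Engineered MSC80 cells, Pmp22-promoter green and EF-alpha red luciferase reporters; 24h compound treatment at 37 °C. Concentration-response fits on green, red and ratio signals, each overlap-corrected, with %Activity normalized to untreated wells.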

[20] = qHTS for differential inhibitors of proliferation of Plasmodium falciparum line HB3 (AID 1886); settings: Potency: Plasmodium falciparum HB3 proliferation inhibition; series mostly up to 28.7 µM;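 also: parasites grown with compound for 72 h before SYBR Green readout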; also: potency is read from the fitted curve at half-maximal effect;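 as to activity change, negative = inhibition: plate controls were vehicle for no effect and reference inhibitor for full effect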
[21] = measured here: cell count channel max response
[22] = measured here: lipid channel max response

OCc1c[nH]c2ccccc12
7.12%: max response [3, 22]
inactive: Potency [1] | Potency [2] | activity change, negative = inhibition ([3]; at 57.5 µM (top of the series)) 3.03% | outcome [4]
0.192%: max response [3, 21]

Cn1cnc2c(NCc3ccccc3)nc(NCCO)nc21
-34.7%: max response [3, 22]
inactive: outcome [5] | outcome [6] | outcome [7] | activity change, negative = inhibition ([3]; at 57.5 µM (top of the series)) -0.56% | outcome [8] | outcome [9] | outcome [10] | Potency [11] | Potency [12] | outcome [13] | outcome [14]
-34.4%: max response [3, 21]

NC(N)=NCCCCN=C(N)N
inactive: outcome [5] | outcome [6] | outcome [7] | activity change, negative = inhibition ([3]; at 25.7 µM (top of the series)) -0.421% | activity change, negative = inhibition ([3]; at 57.5 µM (top of the series)) -1.91% and 4.1% and 0.28% | outcome [8] | outcome [9] | outcome [10] | Potency [11] | Potency [15] | Potency [16] | Potency [17] | Potency [12] | Potency [18] | outcome [19] | outcome [13] | outcome [14]

O=C(NO)c1ccccc1
inactive: Potency [1] | Potency [2] | outcome [4]

CC(C)(C)c1ccc(O)c(O)c1
inactive: outcome [4]

Nc1cccc2c(N)cccc12
inactive: Potency [1] | Potency [2] | outcome [4]

CC(C)C(C)(C)C(C)(C)C(C)(C)S
inactive: Potency [1] | Potency [2] | outcome [4]

CC(=O)OC/C=C(C)/C=C/C=C(C)/C=C/C1=C(C)CCCC1(C)C
inactive: Potency [1] | Potency [2] | outcome [4]

Brc1ccccc1-c1ccccc1
inactive: Potency [1] | Potency [2] | outcome [4]

CCCCCCCCCCCCCCCC[n+]1ccccc1
active: Potency [1] 15.8 µM | Potency [2] 7.94 µM

Cc1ccc(O)cc1
20.7%: max response [3, 22]
10.2%: max response [3, 21]
inactive: Potency [1] | Potency [2] | activity change, negative = inhibition ([3]; at 57.5 µM (top of the series)) 6.36%

C1=CC2C3C=CC(C3)C2C1 (stereo not given)
inactive: Potency [1] | Potency [2] | outcome [4]

O=C(c1ccccc1)c1ccccc1
inactive: Potency [1] | Potency [2] | outcome [4]

c1ccc2occc2c1
inactive: Potency [1] | Potency [2] | outcome [4]

CC(C)(c1ccc(O)cc1)c1ccc(O)cc1
inactive: Potency [1] | Potency [2] | outcome [4]

CC(C)N(CCC(=O)c1ccc2ccccc2c1)Cc1ccccc1
inactive: outcome [5] | outcome [6] | outcome [8] | outcome [9] | outcome [10] | Potency [16] | Potency [17] | Potency [12] | Potency [20] | outcome [14]

Oc1ccccc1
inactive: Potency [1] | Potency [2] | outcome [4]

C[C@]12CCC(=O)C=C1CC[C@@H]1[C@@H]2[C@@H](O)C[C@@]2(C)[C@H]1CC[C@]2(O)C(=O)COC(=O)CCC(=O)O
inactive: outcome [8] | outcome [9] | outcome [10] | Potency [15] | Potency [16] | Potency [17] | Potency [12] | Potency [20] | outcome [13] | outcome [14]

Nc1c2ccccc2nc2ccccc12
-6.77%: max response [3, 21]
-18.9%: max response [3, 22]
inactive: activity change, negative = inhibition ([3]; at 57.5 µM (top of the series)) -13.1%
active: Potency [1] 20 µM | Potency [2] 12.6 µM

O=C(Oc1ccccc1)c1ccccc1O
inactive: Potency [1] | Potency [2] | outcome [4]

Nc1ccc(O)cc1
active: Potency [1] 39.8 µM | Potency [2] 50.1 µM

CCCCC(CC)COC(=O)c1ccccc1C(=O)O (stereo not given)
inactive: Potency [1] | Potency [2] | outcome [4]

O=[N+]([O-])c1ccc(-c2nc(-c3ccc(F)cc3)c(-c3ccncc3)[nH]2)cc1
inactive: outcome [5] | outcome [6] | outcome [8] | outcome [10] | outcome [13]
active: Potency [11] 4.47 µM | Potency [15] 3.98 µM | Potency [16] 3.55 µM | Potency [17] 5.01 µM | Potency [12] 6.31 µM | Potency [18] 3.98 µM | Potency [20] 4.47 µM

CCCC(=O)c1cc(O)c(O)cc1O
inactive: Potency [1] | Potency [2] | outcome [4]

COc1cc(C=O)ccc1O
inactive: Potency [1] | Potency [2] | outcome [4]
